For experiment [1], the target named is Estrogen receptor (Homo sapiens) (UniProt P03372). In words: qHTS assay for small molecule antagonists of estrogen receptor alpha signaling (AID 588513; active means well fitted curve in the direction sought with a large enough effect in the signal ratio, with a control signal flat, not every such curve was filed as active; inconclusive means small, poorly fitted or top-dose-only effect, or effect the other way, or a change in a side signal; inactive means no such curve, though single readings can be large or run the other way; the % refers to the signal ratio; further: potency means the concentration at half of the fitted maximal effect). An outline of the steps:
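Antagonist-mode qHTS in ER-alpha-UAS-bla HEK 293 cells: compound titration, 0.5nM estradiol for 18 h, CCF4 fluorescence, Hill-derived IC50.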
(Quantitative high-throughput screening tests each substance at several concentrations.)

The target of experiment [2] is Peroxisome proliferator-activated receptor delta (Homo sapiens) (UniProt Q03181). In words: qHTS assay for small molecule antagonists of peroxisome proliferator-activated receptor delta signaling (AID 588535; active means well fitted inhibition curve with a large enough effect in the signal ratio, with a control signal flat, not every such curve was filed as active; inconclusive means small, poorly fitted or top-dose-only effect, or effect the other way, or a change in a side signal; inactive means no such curve, though single readings can be large or run the other way; the % refers to the signal ratio). An outline of the steps: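 Titrations were run on PPAR-delta-UAS-bla HEK293T cells in charcoal/dextran-stripped serum, incubated 18 h at 37 C. CCF4 fluorescence (460/530 nm) after 2 h RT; Hill equation yields IC50 and maximal response.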
Peroxisome proliferator-activated receptor delta (Homo sapiens), sequence (Q03181 whole entry, looked up): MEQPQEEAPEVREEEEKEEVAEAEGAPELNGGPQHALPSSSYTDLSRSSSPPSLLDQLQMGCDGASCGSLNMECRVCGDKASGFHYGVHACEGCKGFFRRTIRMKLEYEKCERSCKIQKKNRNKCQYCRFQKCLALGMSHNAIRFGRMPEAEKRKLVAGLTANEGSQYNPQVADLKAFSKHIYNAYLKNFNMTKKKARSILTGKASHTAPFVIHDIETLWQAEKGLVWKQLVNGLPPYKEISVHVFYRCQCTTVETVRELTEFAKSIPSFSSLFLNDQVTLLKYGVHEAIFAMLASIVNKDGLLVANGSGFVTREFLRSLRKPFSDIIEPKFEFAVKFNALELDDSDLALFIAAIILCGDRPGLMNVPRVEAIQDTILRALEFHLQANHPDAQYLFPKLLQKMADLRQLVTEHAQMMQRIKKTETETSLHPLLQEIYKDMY

Experiment [3] is described as follows: qHTS assay for small molecule activators of the human pregnane X receptor (PXR) signaling pathway (AID 720659; call rule not given here; further: 0% is about no effect).
Experiment [4] has as its target Estrogen receptor (Homo sapiens) (UniProt P03372). The experiment can be described thus: qHTS assay for small molecule agonists of estrogen receptor alpha signaling (AID 588514).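 Further: 0% = vehicle only and 100% = reference agonist; nearly all actives have a fitted effect of over 70% in size.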 An outline of the steps: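 EC50 and efficacy came from Hill fits of beta-lactamase reporter signal (CCF4 dye, 2 h at room temperature) scaled between DMSO and 20 nM 17-beta-estradiol. Agonist mode: HEK293 ER-alpha-UAS-bla cells in charcoal/dextran-stripped serum medium, 18 h compound exposure at 37 C.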

The target in experiment [5] is Androgen receptor (Homo sapiens) (UniProt P10275). In words: qHTS assay for small molecule agonists of androgen receptor signaling (AID 588515; active means well fitted curve in the direction sought with a large enough effect in the signal ratio, with a control signal flat; inconclusive means small, poorly fitted or top-dose-only effect, or effect the other way, or a change in a side signal; inactive means no such curve, though single readings can be large or run the other way; the % refers to the signal ratio; further: on the % scale 0 is the no-effect control and ±100 the full control effect). The note with it: AR-UAS-bla HEK293, beta-lactamase ratio, agonist 16 h; stronger effect = higher value. Put shortly: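 Stimulation of an AR-responsive β-lactamase reporter in GripTite HEK293 cells was measured after 16 h compound exposure at 37 °C, via CCF4 fluorescence after 2 h RT. EC50 from Hill fits, normalized to R1881 at 30 nM.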
Androgen receptor (Homo sapiens), sequence (P10275 whole entry, looked up): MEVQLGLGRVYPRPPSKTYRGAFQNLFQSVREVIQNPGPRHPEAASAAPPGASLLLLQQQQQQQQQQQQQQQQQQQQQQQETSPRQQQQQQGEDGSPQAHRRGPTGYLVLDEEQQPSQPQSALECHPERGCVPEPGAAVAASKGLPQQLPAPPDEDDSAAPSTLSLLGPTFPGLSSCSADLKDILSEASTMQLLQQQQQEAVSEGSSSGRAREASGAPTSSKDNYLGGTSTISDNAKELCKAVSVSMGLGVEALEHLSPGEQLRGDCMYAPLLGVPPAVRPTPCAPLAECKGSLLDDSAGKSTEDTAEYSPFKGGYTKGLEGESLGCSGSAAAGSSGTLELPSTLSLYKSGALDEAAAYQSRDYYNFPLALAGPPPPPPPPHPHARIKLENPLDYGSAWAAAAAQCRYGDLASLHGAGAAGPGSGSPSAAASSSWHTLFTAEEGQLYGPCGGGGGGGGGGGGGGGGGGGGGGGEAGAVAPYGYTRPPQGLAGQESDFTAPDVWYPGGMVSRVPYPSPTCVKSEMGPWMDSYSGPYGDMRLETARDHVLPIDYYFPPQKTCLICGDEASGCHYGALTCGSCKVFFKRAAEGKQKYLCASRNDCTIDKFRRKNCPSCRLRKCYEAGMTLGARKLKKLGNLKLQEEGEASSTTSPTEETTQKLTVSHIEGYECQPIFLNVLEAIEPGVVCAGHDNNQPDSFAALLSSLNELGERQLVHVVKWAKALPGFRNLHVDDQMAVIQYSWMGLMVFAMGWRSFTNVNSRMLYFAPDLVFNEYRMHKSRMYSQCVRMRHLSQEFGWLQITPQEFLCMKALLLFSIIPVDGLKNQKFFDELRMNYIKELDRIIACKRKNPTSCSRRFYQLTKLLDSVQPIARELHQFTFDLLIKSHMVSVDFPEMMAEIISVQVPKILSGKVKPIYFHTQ

Experiment [6] shares this target. In words: qHTS assay for small molecule antagonists of androgen receptor signaling (AID 588516; active means well fitted curve in the direction sought with a large enough effect in the signal ratio, with a control signal flat, not every such curve was filed as active; inconclusive means small, poorly fitted or top-dose-only effect, or effect the other way, or a change in a side signal; inactive means no such curve, though single readings can be large or run the other way; the % refers to the signal ratio; further: on the % scale 0 is the no-effect control and ±100 the full control effect). Put shortly:
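Compounds tested in titration against 10 nM R1881 in AR-responsive bla reporter HEK 293 cells; CCF4 fluorescence (460/530 nm) after 16 h exposure gave IC50 and efficacy.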

Experiment [7] addresses Bile acid receptor (Homo sapiens) (UniProt Q96RI1). In words: qHTS assay for small molecule antagonists of farnesoid X receptor signaling (AID 588526). Further: on the % scale 0 is the no-effect control and ±100 the full control effect. Put shortly:
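Beta-lactamase reporter antagonist mode: HEK293T FXR-UAS-bla cells, titrated compound, CDCA stimulation, 16 h 37 C, CCF4 dye 2 h RT. Data normalized to CDCA 50 uM and DMSO; Hill-fit IC50.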

Experiment [8] has the same target. In words: qHTS assay for small molecule agonists of farnesoid X receptor signaling (AID 588527).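 Further: series mostly up to about 77 µM; 0% = vehicle basal and 100% = reference agonist.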 The note with it: HEK293T FXR-UAS-bla, beta-lactamase ratio, 16 h; activation: stronger effect = higher value. Put shortly:
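FXR-UAS-bla HEK293T cells (10% dialyzed FBS) preincubated 5-7 h at 37 C, then compounds at up to 92 uM for 16 h at 37 C. CCF4 beta-lactamase read-out after 2 h RT. Normalized to chenodeoxycholic acid (100 uM) and DMSO; Hill fit gave EC50 and efficacy.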

For experiment [9], the target named is Glucocorticoid receptor (Homo sapiens) (UniProt P04150). The experiment can be described thus: qHTS assay for small molecule antagonists of glucocorticoid receptor signaling (AID 588533; active means well fitted inhibition curve with a large enough effect in the signal ratio, with a control signal flat, not every such curve was filed as active; inconclusive means small, poorly fitted or top-dose-only effect, or effect the other way, or a change in a side signal; the % refers to the signal ratio;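 further: cells stimulated with 2 nM dexamethasone as agonist; on the % scale 0 is the no-effect control and ±100 the full control effect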). An outline of the steps: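 Antagonist-mode qHTS: compound titrations added to GRE-bla HeLa cells, then dexamethasone 2 nM final; 18 h, 37 C. CCF4 FRET fluorescence normalized to dexamethasone and DMSO; IC50 from Hill fit.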
Glucocorticoid receptor (Homo sapiens), sequence (P04150 whole entry, looked up): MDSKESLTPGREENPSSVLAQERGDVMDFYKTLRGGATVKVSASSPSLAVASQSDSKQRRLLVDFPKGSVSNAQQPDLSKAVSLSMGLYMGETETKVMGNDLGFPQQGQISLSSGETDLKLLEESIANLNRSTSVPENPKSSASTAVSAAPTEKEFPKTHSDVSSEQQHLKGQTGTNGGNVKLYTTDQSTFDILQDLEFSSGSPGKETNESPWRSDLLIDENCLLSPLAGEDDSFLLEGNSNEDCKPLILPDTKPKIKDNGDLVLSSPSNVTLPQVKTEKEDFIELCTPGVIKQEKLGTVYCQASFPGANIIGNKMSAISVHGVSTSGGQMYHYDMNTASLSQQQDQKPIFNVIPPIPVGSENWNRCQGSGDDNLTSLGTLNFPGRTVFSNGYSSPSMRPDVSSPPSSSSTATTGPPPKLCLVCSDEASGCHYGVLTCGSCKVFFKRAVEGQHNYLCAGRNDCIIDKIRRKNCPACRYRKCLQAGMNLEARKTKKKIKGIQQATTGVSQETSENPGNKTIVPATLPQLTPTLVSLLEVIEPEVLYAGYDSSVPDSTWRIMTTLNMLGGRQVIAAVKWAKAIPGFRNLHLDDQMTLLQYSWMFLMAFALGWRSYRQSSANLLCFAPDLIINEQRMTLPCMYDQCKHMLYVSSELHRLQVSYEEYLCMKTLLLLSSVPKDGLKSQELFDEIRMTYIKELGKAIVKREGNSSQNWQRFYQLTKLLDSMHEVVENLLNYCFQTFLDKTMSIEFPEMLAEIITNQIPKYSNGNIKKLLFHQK

The nature of experiment [10]: qHTS assay for small molecule agonists of retinoid X receptor alpha signaling (AID 588544). Conditions: HEK293T RXRa-UAS-bla, beta-lactamase reporter, 18 h; 530 nm emission.
Experiment [11] can be described thus: qHTS assay for small molecule activators of the nuclear factor-kappa B (NF-kB) signaling pathway (AID 651749; active means well fitted activation curve with a large enough effect in the signal ratio; inconclusive means small, poorly fitted or top-dose-only effect, or a change in a side signal; the % refers to the signal ratio; further: series mostly up to about 77 µM; % of control where 0% means no effect). The note with it: NF-kB-bla ME-180 cells, beta-lactamase FRET ratio, 16 h; activation: stronger effect = higher value. Put shortly: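 Activation measured after 16 hr compound treatment at 37C, 5% CO2, of 2,000 ME-180 cells/well stably expressing an NF-kB response element–driven beta-lactamase reporter, via FRET-disruption fluorescence.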

Experiment [12] is described as follows: qHTS assay for small molecule agonists of the antioxidant response element (ARE) signaling pathway (AID 651741; active means well fitted activation curve with a large enough effect in the signal ratio; inconclusive means small, poorly fitted or top-dose-only effect, or effect the other way, or a change in a side signal; the % refers to the signal ratio; further: potency means the concentration at half of the fitted maximal effect; on activation: % of control where 0% means no effect). An outline of the steps:
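Beta-lactamase reporter under ARE control in HepG2 cells, 2,000 per well, was induced by 16 h compound treatment at 37 C. Read-out was fluorescence from LiveBLAzer B/G FRET substrate after 2 h at room temperature.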

Experiment [13] in a line: qHTS assay for small molecule antagonists of the retinoid-related orphan receptor gamma (ROR-gamma) signaling pathway - cell viability counter screen (AID 720652; active means well fitted cell-killing curve with a large enough effect in the repeat runs; inconclusive means weak or mixed curves, or effect the other way;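 further: potency means the concentration at half of the fitted maximal effect; compound exposure lasted 16 hr before ATP read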). Put shortly: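 Cytotoxicity counter screen: intracellular ATP (CellTiter-Glo luminescence) measured in the doxycycline-induced CHO RORE-luciferase reporter line after 16 hr compound exposure at 37 C, 5% CO2.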

“And” between values parts separate entries of the source, which are not always exact repeats. Equal values may be shown once. The source made the active and inactive calls. Unless noted, the call rests on the fitted dose curve.

Estrogen receptor (Homo sapiens), sequence (P03372 whole entry, looked up): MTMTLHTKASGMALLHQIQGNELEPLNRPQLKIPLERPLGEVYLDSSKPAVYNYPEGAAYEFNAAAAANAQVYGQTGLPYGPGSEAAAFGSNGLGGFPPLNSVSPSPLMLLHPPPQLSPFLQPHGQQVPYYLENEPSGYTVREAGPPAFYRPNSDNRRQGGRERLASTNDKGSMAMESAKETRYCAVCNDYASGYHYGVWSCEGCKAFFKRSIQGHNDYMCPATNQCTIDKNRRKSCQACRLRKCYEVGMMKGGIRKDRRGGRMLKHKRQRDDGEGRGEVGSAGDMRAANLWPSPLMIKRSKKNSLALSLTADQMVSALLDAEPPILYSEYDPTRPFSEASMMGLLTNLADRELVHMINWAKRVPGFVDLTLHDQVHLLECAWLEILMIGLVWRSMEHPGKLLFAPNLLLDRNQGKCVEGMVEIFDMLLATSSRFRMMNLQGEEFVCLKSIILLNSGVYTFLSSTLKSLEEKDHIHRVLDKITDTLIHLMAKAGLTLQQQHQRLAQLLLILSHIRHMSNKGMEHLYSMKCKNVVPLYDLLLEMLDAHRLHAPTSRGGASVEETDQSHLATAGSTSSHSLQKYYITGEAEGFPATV
Bile acid receptor (Homo sapiens), sequence (Q96RI1 whole entry, looked up): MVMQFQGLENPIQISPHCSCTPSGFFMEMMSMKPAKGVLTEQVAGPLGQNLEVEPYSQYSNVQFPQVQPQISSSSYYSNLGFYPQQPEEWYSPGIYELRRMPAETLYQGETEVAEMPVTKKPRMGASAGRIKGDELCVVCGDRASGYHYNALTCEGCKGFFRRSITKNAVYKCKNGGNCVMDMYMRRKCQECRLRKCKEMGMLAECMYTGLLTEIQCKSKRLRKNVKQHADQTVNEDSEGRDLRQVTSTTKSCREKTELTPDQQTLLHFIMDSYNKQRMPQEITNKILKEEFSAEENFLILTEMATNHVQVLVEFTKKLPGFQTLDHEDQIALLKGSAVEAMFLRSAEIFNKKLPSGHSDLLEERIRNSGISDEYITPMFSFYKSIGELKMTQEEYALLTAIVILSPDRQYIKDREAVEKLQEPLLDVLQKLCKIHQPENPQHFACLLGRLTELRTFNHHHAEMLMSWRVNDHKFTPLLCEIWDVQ

With `CC(C)(c1ccccc1)c1cc(-n2nc3ccccc3n2)c(O)c(C(C)(C)c2ccccc2)c1`, the Potency entry in experiment [1] and in experiment [2] was “inactive” each time. The call in experiment [3] was inactive.

With `CCOP(=O)(OCC)Oc1ccc2c(C)c(Cl)c(=O)oc2c1`, the Potency entry in experiment [4], in experiment [6], in [7], in [9] and in experiment [2] was “inactive” each time. For the same compound, the activation in [5] was -0.972% (inactive); in [8], 2.16% (inactive); in [11] it was 0.977% (inactive). Also, the max response in [10] was found to be 2.41%.

In the case of `CNC(=O)/C=C(\C)OP(=O)(OC)OC`, the Potency result in experiment [1], in experiment [7], in experiment [2] and in experiment [12] was “inactive” throughout. In experiment [8], the activation is 6.76% (inactive).

For the compound `O=C(NC(=O)c1c(F)cccc1F)Nc1ccc(OC(F)(F)C(F)OC(F)(F)F)c(Cl)c1` (configuration not stated), the Potency entry in experiment [1], in experiment [9] and in [2] was “inactive” throughout. Moreover, the max response in experiment [10] is -12.6%. Besides, the activation in [11] is 1.61% (inactive). The call in experiment [3] was inactive.

For the compound `CCOP(=S)(OCC)Oc1nc(Cl)n(C(C)C)n1`, in [1], the Potency result was “inactive”. The activation in experiment [11] is 1.85% (inactive).

On to `Clc1ccc([C@@]2(Cn3cncn3)C[C@H](Br)CO2)c(Cl)c1`, for which the Potency entry in experiment [1], in experiment [7], in [9] and in [12] was “inactive” throughout. The activation in [8] was -2.3% (inactive); in [11], -1.71% (inactive). For the same compound, the max response in experiment [10] was -2.9%.

`C/C(=N\NC(=O)Nc1cc(F)cc(F)c1)c1ncccc1C(=O)O`: the Potency result in experiment [1], in [7], in experiment [9] and in experiment [12] was “inactive” in each case. In addition, the activation was -2.37% (inactive) and 0.898% (inactive) in [8]; 0.367% (inactive) and -2.66% (inactive) in [11]. The max response in experiment [10] was 4% and -10.7%.

With `C=C1CC[C@H](O)C/C1=C/C=C1\CCC[C@]2(C)[C@@H]([C@H](C)CCCC(C)C)CC[C@@H]12`, the Potency in experiment [1] was 15.8 µM [inconclusive] (active); in experiment [13], 66.8 µM (active).

Consider `CCC/C(=N\OCC)C1=C(O)CC(CC(C)SCC)CC1=O` (configuration not stated), for which the Potency result in [1], in experiment [9] and in [12] was “inactive” in each case. Further, the max response in [10] is -4.54%. For the same compound, the activation in experiment [11] was 0.879% (inactive). Moreover, the compound was classed as inactive in experiment [3].

As for `COC(=O)c1ccccc1CS(=O)(=O)NC(=O)Nc1nc(OC)cc(OC)n1`, the Potency entry in experiment [1], in experiment [7], in experiment [9] and in experiment [12] was “inactive” in each case. For the same compound, the results for the activation in [8] and in experiment [11] were -0.439% (inactive) and -0.866% (inactive), respectively. Further, in experiment [10], the max response was -9.59%. The compound was classed as inactive in experiment [3].

As for `COc1ccc(O)c(C(C)(C)C)c1`, the Potency result in experiment [1] and in [7] was “inactive” throughout. Moreover, in [8], the activation is -2.62% (inactive). The max response in experiment [10] was -14.4%.

As to `O=S(=O)(O)C(F)(F)C(F)(F)C(F)(F)C(F)(F)C(F)(F)C(F)(F)F`, the Potency result in experiment [1], in [7], in [9] and in experiment [2] was “inactive” throughout. The activation in [8] is -1.09% (inactive) and 0.298% (inactive); in experiment [11] it was 0.018% (inactive) and -0.659% (inactive). For the same compound, the max response in experiment [10] is -12.5% and -11.4%. In addition, the outcome in experiment [3] was inactive.

`CCCN(CCC)c1c([N+](=O)[O-])cc(C(F)(F)F)c(N)c1[N+](=O)[O-]`: the Potency in experiment [1] is 31.6 µM [inhibitor] (active). The activation in experiment [8] is 9.33% (inactive).

In the case of `COc1ccc(-c2ccccc2)cc1NNC(=O)OC(C)C`, the Potency entry in experiment [4], in [6], in experiment [7] and in experiment [9] was “inactive” each time. The activation was -16.7% (inactive) in experiment [5] and 1.06% (inactive) in [8]. Besides, the call in experiment [3] was inactive.

In the case of `Cc1c(COC(=O)C2C(/C=C(\Cl)C(F)(F)F)C2(C)C)cccc1-c1ccccc1` (configuration not stated), the Potency entry in [1], in experiment [7] and in experiment [2] was “inactive” throughout. Further, the activation in experiment [8] is 2.08% (inactive); in experiment [11], 1.42% (inactive).

As for `CC(C)C(=O)OCC(C)(C)C(OC(=O)C(C)C)C(C)C` (configuration not stated), the Potency entry in experiment [1], in experiment [9], in [2] and in [12] was “inactive” throughout. The activation in experiment [11] is -2.62% (inactive).

Take `CCOc1nc(C(Cl)(Cl)Cl)ns1`: the Potency entry in experiment [1] and in [2] was “inactive” in each case. Moreover, the max response in experiment [10] was -11.9%.

Take `Nc1cnn(-c2ccccc2)c(=O)c1Cl`: the Potency result in experiment [1], in experiment [9] and in experiment [2] was “inactive” each time. In addition, the max response in experiment [10] is -6.12%. Moreover, in experiment [11], the activation is -0.283% (inactive). The result in [3] was inactive.

As for `CCSCc1ccccc1OC(=O)NC`, the Potency entry in [1], in [7] and in [9] was “inactive” in each case. In addition, the activation in experiment [8] is 3.09% (inactive). The max response in experiment [10] was -16.4%.

Consider `O=C(Nc1ccccc1)Nc1ccnc(Cl)c1`, for which the Potency result in experiment [4], in experiment [6] and in experiment [7] was “inactive” each time. Moreover, the activation is 10.1% (inactive) in [5], -3.44% (inactive) in experiment [8] and -0.762% (inactive) in experiment [11].

In the case of `O=C(NC(=O)c1c(F)cccc1F)Nc1cc(Cl)c(OC(F)(F)C(F)F)c(Cl)c1`, in [4], the Potency result was “inactive”. In addition, in [5], the activation was 7.72% (inactive). Also, the max response in experiment [10] was found to be 5.34%.

As to `CCOP(=S)(OCC)SCCl`, the Potency result in experiment [4], in experiment [6], in experiment [7] and in [12] was “inactive” each time. Also, the activation is 5.88% (inactive) in experiment [5] and -1.72% (inactive) in experiment [11]. Moreover, in experiment [3], the outcome was inactive.

Turning to `CC(C)C1(C)N=C(c2ncccc2C(=O)O)NC1=O` (configuration not stated), the Potency result in experiment [4], in [7], in experiment [9], in experiment [2] and in experiment [12] was “inactive” in each case. In addition, the activation in [8] is -1.77% (inactive). Besides, in [10], the max response is -12.1%. For the same compound, the outcome in [3] was inactive.

Take `CC(C)(C)OOC(C)(C)c1ccc(C(C)(C)OOC(C)(C)C)cc1`: the Potency result in experiment [4], in [6], in experiment [7] and in experiment [12] was “inactive” throughout. Moreover, the activation in experiment [5] was 4.74% (inactive). The max response in [10] was -9.77%.

As to `[Ga]#[As]`, the Potency entry in experiment [4], in [6], in experiment [7] and in experiment [9] was “inactive” each time. Besides, the activation in experiment [5] is 2.63% (inactive); in experiment [11], -0.5% (inactive). Also, in [10], the max response is -5.43%. Also, the result in experiment [3] was inactive.

For the compound `CCSCCSP(=O)(OC)OC`, the Potency result in [4], in [6], in experiment [7] and in experiment [2] was “inactive” in each case. Besides, the values for the activation in [5] and in experiment [11] were -9.34% (inactive) and -0.99% (inactive), respectively. Moreover, in experiment [10], the max response came out at 1.71%. The Potency in [12] was 54.5 µM (active). In addition, in experiment [3], the result was inactive.

These data come from PubChem BioAssay (NCATS).
